For 40 compounds, outcome and cAMP activity change results are on record in PubChem BioAssay (Tox21).

Molecules are shown by their SMILES. Inconclusive results are not listed. The source made the active and inactive calls. Calls come from the whole dose curve.
% is set by controls: 0 for no effect and ±100 for the full control effect.

The assay can be described thus: qHTS assay to identify small molecule agonists or antagonists of the thyroid stimulating hormone receptor (TSHR) signaling pathway - wild type cell line counter screen (AID 1259384). Conditions: HEK293 wild type, cAMP HTRF counter-screen, active compounds read high; series mostly up to 92.4 µM. The text has this:
U.S. Tox21 Program National Center for Advancing Translational Sciences [NCATS] NIH Chemical Genomics Center [NCGC] U.S. Environmental Protection Agency [EPA] National Institutes of Environmental Health Sciences [NIEHS] National Toxicology Program [NTP] U.S. Food and Drug Administration [FDA] Tox21 Assay Overview: TSHR is the receptor for thyrotropin (thyroid stimulating hormone or TSH), a member of the glycoprotein hormone family. TSH is released by the anterior pituitary gland and is the main regulator of thyroid gland growth and development. Upon binding circulating thyrotropin, a G-protein signal cascade activates adenylyl cyclase and […] cAMP concentration is increased. cAMP is a key second messenger involved extensively in cellular signal transduction pathways associated with the majority of G-protein coupled receptors (GPCRs). The activation of these GPCRs by neurotransmitters, lipids, nucleotides, peptides and hormones results in the activation or the inhibition of plasma membrane-bound adenylate cyclase through heterotrimeric G-proteins. A cell-based TSHR-Hek293 assay can be used to identify TSHR agonists. To eliminate the false positive compounds identified from screening a cell-based TSHR-Hek293 cell line, cAMP assay in a wild type Hek293 cells was used as a counter screening.
Tox21 Assay Protocol Summary: Hek293 cells (wild type) were dispensed at 800 cells/4 uL/well in 1536-well white plates using a Multidrop dispenser. After the assay plates were incubated at a 37 C/5% CO2 incubator for 18 hrs, 23 nL of compounds dissolved in DMSO, positive controls or DMSO only was transferred to the assay plate by a pin tool, followed by 1 ul medium containing Ro20-1724. After 30 min of incubation at room temperature, 2.5 ul/well of cAMP-d2 and 2.5 ul/well of anti-cAMP-cryptate were added respectively into the assay plates using a Flying Reagent Dispenser. The plates were incubated at room temperature for 1 hr. The fluorescence intensity in the plates was measured using an Envision plate reader. Each test compound was measured at 15 concentrations and in triplicates.
In general terms: qHTS replaces the single test concentration by a dilution series.
For the compound `NC1(c2ccccc2)CCCCC1`, the compound was classed as inactive.
Consider `C=CCN1CC[C@]23CCCC[C@H]2[C@H]1Cc1ccc(O)cc13`, for which the compound was called inactive.
`CCCOC(=O)c1cncn1C(C)c1ccccc1` (stereo not given): the outcome was inactive.
For the compound `C[C@H](N)C(=O)c1ccccc1`, the outcome was inactive.
The same measure, in the same setting: the same measure for `CC(C)(C)C(=O)Cl`: “inactive”; for `CC#Cc1cc(C)nc(Nc2ccccc2)n1`: “inactive”.
With `CCC1(c2ccccc2)C(=O)N(COC)C(=O)N(COC)C1=O`, the result was inactive.
Consider `NC(=O)CS(=O)C(c1ccccc1)c1ccccc1` (stereo not given), for which the outcome was inactive.
Same read-out and setting: the same measure for `CCOC(=O)COc1ccc(Cl)cc1Cl`: “inactive”.
In the case of `Cc1ccc2c(c1)C1CN(C)CCC1N2` (stereo not given), the cAMP activity change is -0.0429% [at 18.9 µM] (inactive).
With `O=C(O)C(Cl)Br` (stereo not given), the outcome was inactive.
With `Clc1cc2c(cc1Cl)Oc1cc(Cl)c(Cl)cc1O2`, the cAMP activity change is 1.16% [at 0.349 µM] (inactive).
As to `C#CCOC(=O)/C=C(C)/C=C/CC(C)CCCC(C)C` (stereo not given), the result was inactive.
Same read-out and setting: the same measure for `CCOP(=O)(CN(CCO)CCO)OCC`: “inactive”; for `O=C1CCCCC1Cl` (stereo not given): “inactive”; for `CN1C(=O)COc2c(C(=O)NC3CN4CCC3CC4)cc(Cl)cc21` (stereo not given): “inactive”.
Still for that read-out and setting: the same measure for `O=CCCl`: “inactive”; for `CON(C)C(=O)Nc1ccc(Br)cc1`: “inactive”.
Same read-out and setting: the same measure for `CCN[C@@H](C)Cc1ccccc1`: “inactive”; for `ClCCCCCCCl`: “inactive”; for `COC(=O)[C@@H](N)CCCN/C(N)=N/[N+](=O)[O-]`: “inactive”.
Consider `CC(C)[N+](C)(CCC(C(N)=O)(c1ccccc1)c1ccccc1)C(C)C`, for which the compound was classed as inactive.
On to `NC(=O)OCCCc1ccccc1`, for which the compound was classed as inactive.
On the same count and under the same terms, the same measure for `S=C=S`: “inactive”; for `CC(C)NCC(O)c1ccc([N+](=O)[O-])cc1` (stereo not given): “inactive”; for `CCOC1Oc2ccc(OS(C)(=O)=O)cc2C1(C)C` (stereo not given): “inactive”.
Still for that read-out and setting: the same measure for `C=CCC1(C(C)CC)C(=O)NC(=O)NC1=O` (stereo not given): “inactive”; for `CCCN1CCC[C@@H]2Cc3[nH]ncc3C[C@H]21`: “inactive”.
On the same count and under the same terms, under `CC(C)(N)Cc1ccccc1Cl` stands “inactive”; under `COP(=O)(OC)O/C(C)=C/C(=O)N(C)C`, “inactive”; under `C1CN2CCC1CC2`, “inactive”.
Consider `[O-][Br+2]([O-])O`, for which the compound was classed as inactive.
Same read-out and setting: the same measure for `Cc1ccc(Cl)c(O)c1`: “inactive”; for `CCCC[N+](=O)[O-]`: “inactive”.
Still for that read-out and setting: under `CCOC(=O)C(Cl)Cc1cc(-n2nc(C)n(C(F)F)c2=O)c(F)cc1Cl` (stereo not given) stands “inactive”; under `ClCOCCl`, “inactive”.
Still for that read-out and setting: under `CCC(=O)OC1(c2ccccc2)CCN(C)CC1` stands “inactive”.
As to `N#CC(Br)(Br)C(N)=O`, the result was inactive.
Regarding `O=c1[nH]c2ccccc2n1C1CCNCC1`, the result was inactive.
Still for that read-out and setting: under `Clc1ccc(C(Cl)(Cl)Cl)cn1` stands “inactive”.
